Assay results taken from PubChem BioAssay (NCI).
This is part of a sample that, as a whole, favours compounds with a hit. Of some 79,000 tested, about 15% had one in any assay. Values without a mark were called inactive. The source made the active and inactive calls. Rule as the data show it: active = growth inhibition above about 70%; inactive = the rest.

How the values were obtained:
[1] = NCI Yeast Anticancer Drug Screen. Data for the sgs1 strain (AID 173);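 also: 0% = growth of vehicle-only control cultures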; details: S. cerevisiae sgs1 mutant, hits give high values
In short: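 Each compound was added to cultures of the altered yeast strain. Growth was recorded, and inhibition was derived by comparison with vehicle controls.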

[2] = NCI Yeast Anticancer Drug Screen. Data for the mlh1 rad18 strain (AID 175); details: S. cerevisiae mlh1 rad18 strain growth inhibition, hits give high values
In short: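 Genetically defined yeast (DNA repair-deficient) exposed to compounds; growth inhibition determined relative to vehicle.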

[3] = NCI Yeast Anticancer Drug Screen. Data for the rad18 strain (AID 177); details: S. cerevisiae rad18 mutant growth inhibition, hits give high values
In short: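 Vehicle-treated cultures served as the baseline for scoring compound-induced growth inhibition in DNA-repair-mutant yeast.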

[4] = NCI Yeast Anticancer Drug Screen. Data for the rad52 strain (AID 147);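 also: 0% = growth of vehicle-treated control cultures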; details: S. cerevisiae rad52 mutant growth inhibition, hits give high values
In short: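 The repair-mutant yeast strain was incubated with compounds, then growth was read and inhibition derived relative to vehicle.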

[5] = NCI Yeast Anticancer Drug Screen. Data for the wt1 strain (AID 149);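 also: 0% = growth of vehicle-treated wt1 cultures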; details: S. cerevisiae wt1 strain (SPY 50644) growth inhibition, hits give high values
In short: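 Using yeast strain wt1, compound-induced growth inhibition was determined against vehicle-treated cultures.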

[6] = NCI Yeast Anticancer Drug Screen. Data for the rad50EPP+ strain (AID 151);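 also: 0% = growth of vehicle-treated control cultures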; details: S. cerevisiae rad50 mutant strain, hits give high values
In short: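 Vehicle-normalised growth inhibition; rad50EPP+ yeast strain, altered in DNA damage repair, compound-treated.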

[7] = NCI Yeast Anticancer Drug Screen. Data for the rad50 strain (AID 155);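 also: 0% = growth of vehicle-only cultures of the same strain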; details: S. cerevisiae rad50 strain growth inhibition, hits give high values
In short: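 Relative growth inhibition (compound vs vehicle) was measured in yeast with a defined repair-gene alteration.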

[8] = NCI Yeast Anticancer Drug Screen. Data for the mec2-1 strain (AID 157); details: S. cerevisiae mec2-1 strain, hits give high values
In short: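 Mutant yeast (mec2-1) grown with compound; growth inhibition relative to vehicle control reported.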

[9] = NCI Yeast Anticancer Drug Screen. Data for the rad14 strain (AID 159);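 also: 0% = growth of vehicle-treated control cultures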; details: S. cerevisiae rad14 strain growth inhibition, hits give high values
In short: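 Screen for anticancer potential: a yeast strain altered in DNA damage repair is grown with compound, and reduced growth is quantified against vehicle controls.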

[10] = NCI Yeast Anticancer Drug Screen. Data for the sgs1 mgt1 strain (AID 161);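 also: 0% = growth of cultures given vehicle only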; details: S. cerevisiae sgs1 mgt1 strain, hits give high values
In short: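 Compounds are added to genetically altered yeast, and growth is compared with cultures given vehicle alone to give percent inhibition.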

[11] = NCI Yeast Anticancer Drug Screen. Data for the CLN2oe strain (AID 163);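 also: 0% = growth of vehicle-only control cultures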; details: S. cerevisiae CLN2oe strain, hits give high values
In short: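 Compounds are applied to yeast harbouring a defined cell-cycle control change; reduced growth compared with vehicle-treated controls gives the value.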

[12] = NCI Yeast Anticancer Drug Screen. Data for the cln2 rad14 strain (AID 165);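 also: 0% = growth equal to vehicle treated cultures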; details: S. cerevisiae cln2 rad14 strain, hits give high values
In short: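 Readout is yeast growth inhibition versus vehicle-treated controls, using a strain with cln2 and rad14 alterations exposed to compound.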

[13] = NCI Yeast Anticancer Drug Screen. Data for the bub3 strain (AID 167); details: S. cerevisiae bub3 mutant strain, hits give high values
In short: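 Screening used yeast with an engineered genetic alteration affecting cell cycle control. Compound-exposed cultures were compared with vehicle cultures, and reduced growth was taken as inhibition.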

[14] = NCI Yeast Anticancer Drug Screen. Data for the wt2 strain (AID 169);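 also: 0% = growth of vehicle-treated yeast cultures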; details: S. cerevisiae wt2 strain growth inhibition, hits give high values
In short: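 Against vehicle-treated controls, the growth of yeast exposed to each compound was compared, and the inhibition was recorded.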

[15] = NCI Yeast Anticancer Drug Screen. Data for the mlh1 strain (AID 171);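 also: 0% = growth of vehicle-treated control cultures of the same strain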; details: S. cerevisiae mlh1 strain growth inhibition, hits give high values
In short: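 Measured: yeast growth. Reference: vehicle-treated controls. Organism: strain with a defined alteration affecting DNA damage repair or cell cycle control, treated with compound.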

[16] = at 5.0 µM (retest, dose inferred, filed as 0.5)
[17] = at 50.0 µM (retest, dose inferred, filed as 5.0)

C[CH2][Sn]1([CH2]C)[O]C2C(O)OC(CO)C(O)C2[O]1 (centres undefined)
growth inhibition ([1]; at 1.2 µM): -12% | growth inhibition ([1]; at 3.7 µM): -5% | growth inhibition ([1]; at 11.0 µM): -8% | growth inhibition ([1]; at 33.0 µM): 16% | growth inhibition ([1]; at 100.0 µM): 59% | growth inhibition [2, 16]: 26% | growth inhibition [2, 17]: 88% (active) | growth inhibition ([2]; at 50.0 µM): 72.5% (active) | growth inhibition ([3]; at 1.2 µM): 11% | growth inhibition ([3]; at 3.7 µM): 0% | growth inhibition ([3]; at 11.0 µM): 8% | growth inhibition ([3]; at 33.0 µM): 23% | growth inhibition ([3]; at 100.0 µM): 73% (active)

NNc1ccccc1Cl
growth inhibition ([4]; at 1.2 µM): 40% | growth inhibition ([4]; at 3.7 µM): 72% (active) | growth inhibition ([4]; at 11.0 µM): 78% (active) | growth inhibition ([4]; at 33.0 µM): 95% (active) | growth inhibition ([4]; at 100.0 µM): 96% (active) | growth inhibition ([5]; at 1.2 µM): 40% | growth inhibition ([5]; at 3.7 µM): 73% (active) | growth inhibition ([5]; at 11.0 µM): 81% (active) | growth inhibition ([5]; at 33.0 µM): 95% (active) | growth inhibition ([5]; at 100.0 µM): 97% (active) | growth inhibition ([6]; at 1.2 µM): 56% | growth inhibition ([6]; at 3.7 µM): 80% (active) | growth inhibition ([6]; at 11.0 µM): 92% (active) | growth inhibition ([6]; at 33.0 µM): 95% (active) | growth inhibition ([6]; at 100.0 µM): 94% (active) | growth inhibition ([7]; at 1.2 µM): 39% | growth inhibition ([7]; at 3.7 µM): 83% (active) | growth inhibition [7, 16]: 21% | growth inhibition ([7]; at 11.0 µM): 80% (active) | growth inhibition ([7]; at 33.0 µM): 96% (active) | growth inhibition [7, 17]: 97% (active) | growth inhibition ([7]; at 50.0 µM): 89.2% (active) | growth inhibition ([7]; at 100.0 µM): 97% (active) | growth inhibition ([8]; at 1.2 µM): 19% | growth inhibition ([8]; at 3.7 µM): 68% | growth inhibition [8, 16]: -8% | growth inhibition ([8]; at 11.0 µM): 84% (active) | growth inhibition ([8]; at 33.0 µM): 97% (active) | growth inhibition [8, 17]: 99% (active) | growth inhibition ([8]; at 50.0 µM): 90.7% (active) | growth inhibition ([8]; at 100.0 µM): 97% (active) | growth inhibition ([9]; at 1.2 µM): 23% | growth inhibition ([9]; at 3.7 µM): 29% | growth inhibition ([9]; at 11.0 µM): 76% (active) | growth inhibition ([9]; at 33.0 µM): 96% (active) | growth inhibition ([9]; at 100.0 µM): 96% (active) | growth inhibition [10, 16]: 11% | growth inhibition [10, 17]: 96% (active) | growth inhibition ([10]; at 50.0 µM): 92.3% (active) | growth inhibition ([11]; at 1.2 µM): 60% | growth inhibition ([11]; at 3.7 µM): 93% (active) | growth inhibition ([11]; at 11.0 µM): 96% (active) | growth inhibition ([11]; at 33.0 µM): 97% (active) | growth inhibition ([11]; at 100.0 µM): 98% (active) | growth inhibition [12, 16]: 41% | growth inhibition [12, 17]: 98% (active) | growth inhibition ([12]; at 50.0 µM): 89.5% (active) | growth inhibition ([13]; at 1.2 µM): 38% | growth inhibition ([13]; at 3.7 µM): 89% (active) | growth inhibition [13, 16]: 86% (active) | growth inhibition ([13]; at 11.0 µM): 93% (active) | growth inhibition ([13]; at 33.0 µM): 97% (active) | growth inhibition [13, 17]: 98% (active) | growth inhibition ([13]; at 50.0 µM): 89.5% (active) | growth inhibition ([13]; at 100.0 µM): 97% (active) | growth inhibition ([14]; at 1.2 µM): 42% | growth inhibition ([14]; at 3.7 µM): 66% | growth inhibition ([14]; at 11.0 µM): 83% (active) | growth inhibition ([14]; at 33.0 µM): 96% (active) | growth inhibition ([14]; at 100.0 µM): 96% (active) | growth inhibition ([15]; at 1.2 µM): 44% | growth inhibition ([15]; at 3.7 µM): 80% (active) | growth inhibition ([15]; at 11.0 µM): 89% (active) | growth inhibition ([15]; at 33.0 µM): 97% (active) | growth inhibition ([15]; at 100.0 µM): 97% (active) | growth inhibition ([1]; at 1.2 µM): 47% | growth inhibition ([1]; at 3.7 µM): 86% (active) | growth inhibition ([1]; at 11.0 µM): 90% (active) | growth inhibition ([1]; at 33.0 µM): 96% (active) | growth inhibition ([1]; at 100.0 µM): 97% (active) | growth inhibition [2, 16]: 82% (active) | growth inhibition [2, 17]: 97% (active) | growth inhibition ([2]; at 50.0 µM): 88.2% (active)

CC1CN1C1=C(Cl)C(=O)C(N2CC2C)=C(Cl)C1=O (centres undefined)
growth inhibition ([4]; at 1.2 µM): 22% | growth inhibition ([4]; at 3.7 µM): 40% | growth inhibition ([4]; at 11.0 µM): 64% | growth inhibition ([4]; at 33.0 µM): 97% (active) | growth inhibition ([4]; at 100.0 µM): 97% (active) | growth inhibition ([5]; at 1.2 µM): 0% | growth inhibition ([5]; at 3.7 µM): -4% | growth inhibition ([5]; at 11.0 µM): 12% | growth inhibition ([5]; at 33.0 µM): 81% (active) | growth inhibition ([5]; at 100.0 µM): 97% (active) | growth inhibition ([6]; at 1.2 µM): 8% | growth inhibition ([6]; at 3.7 µM): 21% | growth inhibition ([6]; at 11.0 µM): 47% | growth inhibition ([6]; at 33.0 µM): 94% (active) | growth inhibition ([6]; at 100.0 µM): 97% (active) | growth inhibition ([7]; at 1.2 µM): 16% | growth inhibition ([7]; at 3.7 µM): 27% | growth inhibition [7, 16]: 19% | growth inhibition ([7]; at 11.0 µM): 79% (active) | growth inhibition ([7]; at 33.0 µM): 97% (active) | growth inhibition [7, 17]: 95% (active) | growth inhibition ([7]; at 50.0 µM): 46% | growth inhibition ([7]; at 100.0 µM): 98% (active) | growth inhibition ([8]; at 1.2 µM): 2% | growth inhibition ([8]; at 3.7 µM): 1% | growth inhibition [8, 16]: 15% | growth inhibition ([8]; at 11.0 µM): 6% | growth inhibition ([8]; at 33.0 µM): 92% (active) | growth inhibition [8, 17]: 93% (active) | growth inhibition ([8]; at 50.0 µM): 18.8% | growth inhibition ([8]; at 100.0 µM): 98% (active) | growth inhibition ([9]; at 1.2 µM): 22% | growth inhibition ([9]; at 3.7 µM): 37% | growth inhibition ([9]; at 11.0 µM): 50% | growth inhibition ([9]; at 33.0 µM): 97% (active) | growth inhibition ([9]; at 100.0 µM): 98% (active) | growth inhibition [10, 16]: 39% | growth inhibition [10, 17]: 96% (active) | growth inhibition ([10]; at 50.0 µM): 69.3% | growth inhibition ([11]; at 1.2 µM): 0% | growth inhibition ([11]; at 3.7 µM): -8% | growth inhibition ([11]; at 11.0 µM): -7% | growth inhibition ([11]; at 33.0 µM): 27% | growth inhibition ([11]; at 100.0 µM): 54% | growth inhibition [12, 16]: -3% | growth inhibition [12, 17]: 82% (active) | growth inhibition ([12]; at 50.0 µM): 10.3% | growth inhibition ([13]; at 1.2 µM): 18% | growth inhibition ([13]; at 3.7 µM): 15% | growth inhibition [13, 16]: 23% | growth inhibition ([13]; at 11.0 µM): 29% | growth inhibition ([13]; at 33.0 µM): 86% (active) | growth inhibition [13, 17]: 93% (active) | growth inhibition ([13]; at 50.0 µM): 45.4% | growth inhibition ([13]; at 100.0 µM): 95% (active) | growth inhibition ([14]; at 1.2 µM): -6% | growth inhibition ([14]; at 3.7 µM): 3% | growth inhibition ([14]; at 11.0 µM): 43% | growth inhibition ([14]; at 33.0 µM): 96% (active) | growth inhibition ([14]; at 100.0 µM): 98% (active) | growth inhibition ([15]; at 1.2 µM): -1% | growth inhibition ([15]; at 3.7 µM): -1% | growth inhibition ([15]; at 11.0 µM): 24% | growth inhibition ([15]; at 33.0 µM): 64% | growth inhibition ([15]; at 100.0 µM): 97% (active) | growth inhibition [2, 16]: 59% | growth inhibition [2, 17]: 97% (active) | growth inhibition ([2]; at 50.0 µM): 69.1% | growth inhibition ([3]; at 1.2 µM): 92% (active) | growth inhibition ([3]; at 3.7 µM): 96% (active) | growth inhibition ([3]; at 11.0 µM): 96% (active) | growth inhibition ([3]; at 33.0 µM): 97% (active) | growth inhibition ([3]; at 100.0 µM): 97% (active)
